# Many of the other results were omitted from the sample, so hits are more common in it than they were.
# Dicer processing: human Dicer pre-microRNA cleavage inhibition | 47,000 tested, 6% active | AID 1347074 | z-score at 25 µM | cat-ELCCA pre-miR-21 Dicer processing, chemiluminescence; hits give high values | Q9UPY3; in the data active = z-score above about 3, passing the limit was not always enough;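 note: plate controls were vehicle for no effect and no enzyme for full effect; higher signal means more uncleaved substrate so more Dicer inhibition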
# Active calls of the source: *.
SMILES,Dicer processing
Cc1ccc(OCc2n[nH]c(=S)n2Cc2ccccc2)c2c1CCC2,0.84
O=C(NC(=O)c1csc([N+](=O)[O-])c1)NN1CCCCCC1,1.4
CCCCN1C(=O)C2(/C(=C(/O)c3ccc(F)cc3)C(=O)C(=O)N2CCCN(C)C)c2ccccc21 (centres undefined),1.2
Nc1nc2nc(-c3ccco3)cc(C(F)(F)F)n2n1,-1.5
CCCC1c2ccsc2CCN1C(=S)NC (centres undefined),-1.9
CCCC(=O)N(c1ccc2oc(=O)sc2c1)S(=O)(=O)c1ccc(Br)cc1,1.1
CCc1ccc2nc3c(cc2c1)c(=O)n(-c1ccccc1)c1c3c(=O)n(C)c(=O)n1C,-0.72
S=c1[nH]nc(-c2ccccc2Cl)n1C1CCCCC1,0.48
CSc1nc(N)nc(-c2ccccc2Cl)c1C#N,-1.4
CC(C)(C)C(=O)NNC(=O)c1cc(C(C)(C)C)nn1Cc1ccccc1,0.1
CCn1c[n+](CC(O)COc2ccccc2OC)c2ccccc21 (centres undefined),7.7*
COc1ccc(NC2CC(=O)N(c3ccc(Br)cc3)C2=O)cc1 (centres undefined),1.1
CCOC(=O)C1=NN(c2ccccc2)C2(C(=O)c3ccccc3C2=O)C1c1ccc(C)cc1 (centres undefined),-0.57
CCCCNc1c([N+](=O)[O-])c(=O)sc2ccccc12,7*
Cc1sc2nc(C)n(/N=C/c3ccc(Cl)cc3)c(=O)c2c1C,0.22
Cn1nc2nc(-c3ccccc3)cc(-c3ccccc3)[n+]2n1,72
CCOC(=O)c1sc(NC(=O)c2ccco2)nc1C,-1.4
Cn1c2ccccc2c2nnc(SCC(=O)Nc3nc4ccccc4s3)nc21,0.89
O=C(NCc1ccc(F)cc1)c1nc2c(nnn2CC2CCCO2)c(=O)[nH]1 (centres undefined),3.1*
COc1ccc(C2CC(=O)C3=C(C2)Nc2ccccc2NC3c2ccc(F)c(F)c2)cc1 (centres undefined),2.7
Cc1n(CC(O)COc2cccc(Cl)c2)c2ccccc2[n+]1C (centres undefined),-1.3
O=C1CCC(=O)N1CNc1ccc(F)cc1F,4.6*
CO/N=C1\CC(c2ccccc2)Oc2ccccc21 (centres undefined),-0.45
Cc1oc(S(=O)(=O)N2CCCCC2)cc1C(=O)O,-1.5
O=c1sc2ccccc2c(NCCCN2CCOCC2)c1[N+](=O)[O-],-0.32
SMILES,Dicer processing
CCCOC(=O)CSC1=C(C#N)C(c2ccc(C)cc2)CC(=O)N1 (centres undefined),2.2
CCc1ccc(-c2nnc(-c3ccc(Cl)cc3)o2)cc1,3.3*
O=C(CSc1nnc2c(n1)-c1cccc3cccc-2c13)Nc1ccc(Cl)c(C(=O)O)c1,-0.85
CC(C)(C)C1CCc2c(sc(NC(=O)c3cccs3)c2C(=O)N2CCOCC2)C1 (centres undefined),-0.48
COc1ccc(-c2nc3c([nH]2)c(=O)n(C)c(=O)n3C)c(OC)c1,-0.42
O=c1nc(/C=C/c2ccc(O)c(O)c2)oc2ccccc12,4*
COc1ccc(Br)c(C(=O)/C(C#N)=C/c2cccs2)c1,0.78
CCOC(=O)c1nnn(-c2cc(Cl)cc(Cl)c2)c1Sc1ccccn1,1.4
CCOC(=O)CSc1nc2c(c(=O)[nH]1)C1(CCCCC1)Cc1ccccc1-2,-0.76
N#C/C(=N\Nc1ccc(F)cc1)S(=O)(=O)c1ccccc1,-0.23
O=C(Cn1cc(C(=O)c2ccco2)c2ccccc21)NCCc1c[nH]c2ccccc12,4*
C=CCNC(=O)c1cnn(C)c1-n1cccc1,0.12
CCOC(=O)c1c(C)oc2c1c(CN1CCOCC1)c(O)c1ccccc12,-1.1
CCOC(=O)CSc1nnnn1-c1ccccc1,3.7*
O=C(CCc1nc(-c2ccc(Cl)cc2)no1)NNC(=S)NCCc1ccccc1,-0.17
CSc1ncc(-c2nnc(SCc3ccccc3)n2C)n1C,-1.9
CC(C)=CC(=O)Nc1nnc(SCc2nnc(-c3ccc([N+](=O)[O-])c(C)c3)o2)s1,1.4
COc1cc2nc(SCC(=O)Nc3ccc(C(C)C)cc3)n(-c3ccccc3)c(=O)c2cc1OC,0.57
COC(=O)c1sc(-c2ccc(Cl)cc2)cc1NC(=O)Nc1cccs1,3.4*
CN1C(=O)C(O)(CC(=O)c2ccc(F)cc2)c2cc(Br)ccc21 (centres undefined),-0.51
Cc1nn(-c2ccccc2)c2c1C(c1ccncc1)C(C#N)=C(N)O2 (centres undefined),-5.1
COC(=O)c1cccc(C(=O)Oc2ccc(OC)cc2)n1,0.13
Cc1ccc(C2CC(C(F)(F)F)n3nc(C(=O)N4CCN5CCCC5C4)c(Cl)c3N2)cc1 (centres undefined),-1.7
Cc1ccc(NS(=O)(=O)c2cccs2)cc1,0.16
CSc1nc(N)c2ncn([C@@H]3O[C@H](COP(=O)(O)OP(=O)(O)O)[C@H](O)C3O)c2n1 (some centres undefined),2.8
SMILES,Dicer processing
COc1ccc(C2Nc3cccc4cccc(c34)N2)cc1Br,4.9*
O=Nc1c(-c2c(O)[nH]c3ccccc23)[nH]c2ccccc12,-0.33
Cc1cccc(NC(=O)c2ccc(Cl)cc2)n1,3.1*
Nc1nc(Nc2ccccc2)sc1C(=O)c1ccc(F)cc1,1.7
COc1ccc(C2c3c(oc4cc(C)c(C)cc4c3=O)C(=O)N2c2ccc(C)cn2)cc1OC (centres undefined),0.71
CCn1c[n+](CC(O)COCc2ccccc2)c2ccccc21 (centres undefined),-0.35
Cc1cc(C)n(-c2ccc(N=NC3=C(O)CCCC3=O)cc2)n1,-0.9
COc1c(Br)cc([N+](=O)[O-])cc1Br,1.8
Cc1cc(C)c2c(c1)-c1cc(C)nn1C(c1ccccc1O)N2 (centres undefined),-0.3
Cc1ccc(NS(=O)(=O)c2ccc(Cl)cc2)c([N+](=O)[O-])c1,-0.45
O=C(O)c1cccc2c1NC(c1ccc3c(c1)OCO3)C1C3CCC(C3)C21 (centres undefined),1
C=CCOc1ccc(C2c3c(oc4ccccc4c3=O)C(=O)N2c2ccccn2)cc1 (centres undefined),4.1*
COc1ccc(/C=C2\N=C(c3ccccc3)OC2=O)c(OC)c1,-1.5
CCOC(=O)c1c(C)n(-c2ccc(N(C)C)cc2)c2ccc(OC)cc12,-4.8
Cc1c(/C=N/NC(=O)NCc2ccccc2)sc2ccccc12,5.4*
O=S1(=O)CC(Sc2ccc(Cl)cc2)c2ccccc21 (centres undefined),-1.6
COCc1cc(=O)n2c([nH]c3ccccc32)c1C#N,0.94
COc1cccc(OC)c1NC(=O)NC(=O)c1c(OC)c(Br)cc([N+](=O)[O-])c1OC,8.8
O=c1cc(-c2ccccc2)n2c(-c3ccco3)nn(-c3ccc([N+](=O)[O-])cc3)c2n1,-0.3
CN(C)c1ccc2c3c(cccc13)C(=O)N(c1ccccc1)C2=O,3.4*
COC(=O)c1cc2cc(Br)ccc2c(Br)c1OC,-1.1
Cc1cc(NC(=O)CN2C(=O)CN(c3ccccc3)C2=O)no1,0.43
CCOC(=O)C(NC(=O)C1CCC(c2ccc(Cl)cc2)CC1)c1ccccc1 (centres undefined),1.3
COc1ccccc1NC(=O)N1CCCN(C(=O)c2cccs2)CC1,-1.1
COCc1cc(C)nc2sc(C(=O)N3CCCC3)c(N)c12,3.9*

# Compound activity deposited in PubChem BioAssay by Center for Chemical Genomics, University of Michigan.
